Test results taken from PubChem BioAssay (Tox21).
Unmarked numbers belong to inactive results. Results filed as inconclusive are left out. Entries that show only a call come without a potency. Active and inactive are the calls of the source. Unless noted, calls come from the whole dose curve; as a rule, active = well fitted curve in the direction sought with a large enough effect in the repeat runs; inconclusive = weak or mixed curves; inactive = no such curve, though single readings can be large; an effect the other way counts as inactive or inconclusive.

Experiments:
[1] = qHTS assay to identify small molecule agonists of the estrogen receptor alpha (ER-alpha) signaling pathway in the presence of an antagonist - cell viability counter screen (AID 1259386); conditions: VM7Luc4E2 viability, CellTiter-Fluor fluorescence, 22 h; series mostly up to 92.4 µM;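 note: cells exposed to compounds for 22 h at 37 °C before the viability read; nearly all actives have a fitted effect of over 30% in size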; note: potency is the fitted concentration of half-maximal effect
Procedure, shortened: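 Steps: 5-day stripped-FBS culture; seed and incubate 24hr; add ICI-182,780 (10.0nM final); pin 15-point compound titration; incubate 22hr at 37C; add CellTiter-Fluor at 21hr; read fluorescence.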

[2] = molecular target: Progesterone receptor (Homo sapiens) (UniProt P06401); experiment: qHTS assay to identify small molecule agonists of the progesterone receptor (PR) signaling pathway (AID 1346784; calls by dose curve; note: nearly all actives have a fitted effect of over 30% in size); conditions: PR-UAS-bla HEK293T, beta-lactamase FRET ratio, 16 h; series mostly up to 92.4 µM
Procedure, shortened: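 Compounds were tested for PR agonism in HEK 293T cells bearing a beta-lactamase gene under UAS control. Treatment lasted 16 hr at 37C; signal came from fluorescence of a FRET substrate.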

[3] = molecular target: Progesterone receptor (Homo sapiens) (UniProt P06401); experiment: qHTS assay to identify small molecule antagonists of the progesterone receptor (PR) signaling pathway (AID 1346795; active = well fitted inhibition curve with a large enough effect in the signal ratio in the repeat runs, not every such curve was filed as active; the % refers to the signal ratio); conditions: PR-UAS-bla HEK293T, beta-lactamase FRET ratio, 16 h; series mostly up to 92.4 µM
Procedure, shortened: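 In HEK293T cells bearing the PR-UAS-bla reporter, compound effects on promegestone-driven (1 nM) beta-lactamase expression are assessed after 16 hr using a fluorescent FRET substrate incubated 2 hr at room temperature.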

[4] = qHTS assay to identify small molecule antagonists of the progesterone receptor (PR) signaling pathway - cell viability counter screen (AID 1346798); conditions: PR-UAS-bla HEK293T viability, CellTiter-Glo luminescence, 16 h; series mostly up to 92.4 µM; note: nearly all actives have a fitted effect of over 50% in size
Procedure, shortened: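 Following a 4 hr attachment, PR-UAS-bla HEK293T cells in charcoal-stripped FBS medium were exposed to compounds with R5020 for 16 hr; CellTiter-Glo was added and luminescence read after 30 min at room temperature.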

[5] = qHTS assay to identify small molecule agonists of the progesterone receptor (PR) signaling pathway - cell viability counter screen (AID 1346799; calls by dose curve; note: nearly all actives have a fitted effect of over 45% in size); conditions: PR-UAS-bla HEK293T viability, CellTiter-Glo luminescence, 16 h; series mostly up to 92.4 µM
Procedure, shortened: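 Here, 3,000 PR-UAS-bla HEK293T cells per well were treated with compounds for 16 hr after a 6 hr preincubation at 37C and 5% CO2; cell viability is the CellTiter-Glo luminescence signal.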

[6] = qHTS assay to identify small molecule agonists of the TGF-beta/Smad signaling pathway - cell viability counter screen (AID 1346829); conditions: SBE-bla HEK293T viability, CellTiter-Glo luminescence, 5 h; series mostly up to 76.8 µM; note: top concentration of the series differs between compounds; nearly all actives have a fitted effect of over 45% in size
Procedure, shortened: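 Luminescence from CellTiter-Glo, read after a 30 min room-temperature incubation, gives cell viability of SBE-bla HEK 293T cells treated 5 hr with compounds at 37 C.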

[7] = qHTS assay to identify small molecule agonists of the TGF-beta/Smad signaling pathway (AID 1346859; active = well fitted activation curve with a large enough effect in the signal ratio in the repeat runs, not every such curve was filed as active; the % refers to the signal ratio); conditions: SBE-bla HEK293T, TGF-beta/Smad beta-lactamase reporter, 5 h; series mostly up to 76.8 µM
Procedure, shortened: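 Each well held 4,000 SBE-bla HEK 293T cells incubated overnight before compound addition; 5 hr later the cleavable FRET substrate went on for 2 hr at room temperature, and fluorescence was read at two emissions.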

[8] = molecular target: Thyrotropin-releasing hormone receptor (Homo sapiens) (UniProt P34981); experiment: qHTS assay to identify small molecule antagonists of the thyrotropin-releasing hormone receptor (TRHR) signaling pathway (AID 1346877; active = well fitted inhibition curve with a large enough effect in the repeat runs, not every such curve was filed as active); conditions: TRHR-HEK293, TRH-induced calcium fluorescence, antagonist mode; series mostly up to 51.3 µM
Procedure, shortened: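 Human TRHR in HEK293 cells; inhibition of the intracellular calcium rise triggered by 1 nM TRH was followed by fluorescence over 3 min. Compounds were run at 15 concentrations, three replicates each.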

[9] = molecular target: Thyrotropin-releasing hormone receptor (Homo sapiens) (UniProt P34981); experiment: qHTS assay to identify small molecule agonists of the thyrotropin-releasing hormone receptor (TRHR) signaling pathway (AID 1346891; calls by dose curve); conditions: TRHR-HEK293 calcium fluorescence, agonist mode; series mostly up to 57.6 µM
Procedure, shortened: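 Screening of agonists relied on calcium signalling in HEK293 cells expressing human TRHR: dye loading 2 h at 37 °C preceded compound addition and a 3-min fluorescence time course.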

[10] = Human pregnane X receptor (PXR) small molecule agonists, qHTS cell viability counter screen (AID 1346977); conditions: PXR-Luc HepG2 viability, CellTiter-Fluor, 24 h; series mostly up to 92.4 µM; note: nearly all actives have a fitted effect of over 50% in size; note: potency is the fitted concentration of half-maximal effect
Procedure, shortened: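 Tox21 qHTS format; PXR-Luc HepG2, 2,000/well, charcoal-stripped FBS 5%. Cpd exposure 24hr. Read: CellTiter-Fluor fluorescence, multiplexed with luciferase.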

[11] = Caspase-3/7 induction in HepG2 cells by small molecules, qHTS assay (AID 1346978); conditions: HepG2 caspase-3/7 activation, Caspase-Glo luminescence, 17 h; series mostly up to 92.4 µM; note: nearly all actives have a fitted effect of over 15% in size
Procedure, shortened: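 Caspase-3/7 induction was measured by Caspase-Glo 3/7 luminescence (30 min, room temperature) after a 17 hr compound exposure of wild-type HepG2 cells seeded at 2,000 per well and pre-incubated 5 hr.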

[12] = Caspase-3/7 induction in CHO-K1 cells by small molecules, qHTS cell viability counter screen (AID 1346979); conditions: CellTiter-Fluor fluorescence, 17 h; series mostly up to 92.4 µM; note: nearly all actives have a fitted effect of over 35% in size; note: potency is the fitted concentration of half-maximal effect
Procedure, shortened: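 CellTiter-Fluor viability check, qHTS format: wild-type CHO-K1, 16hr compound treatment, 1hr reagent incubation, fluorescence read.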

[13] = Caspase-3/7 induction in CHO-K1 cells by small molecules, qHTS assay (AID 1346980); conditions: CHO-K1 caspase-3/7 induction, Caspase-Glo luminescence, 17 h; series mostly up to 92.4 µM; note: nearly all actives have a fitted effect of over 15% in size
Procedure, shortened: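 Luminescent Caspase-Glo 3/7 read (30min, room temperature) quantified apoptosis induction. Cells were wild-type CHO-K1, treated with compound for 17hr at 37 C and 5% CO2.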

[14] = Caspase-3/7 induction in HepG2 cells by small molecules, qHTS cell viability counter screen (AID 1346981); conditions: CellTiter-Fluor fluorescence, 17 h; series mostly up to 92.4 µM; note: nearly all actives have a fitted effect of over 30% in size
Procedure, shortened: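 The parent HepG2 line is plated at 2,000 cells per well and rested 5 hr before compound pinning from DMSO stocks. Following a 16-hr treatment at 37 C, a fluorogenic live-cell substrate (CellTiter-Fluor) reports viability after 1 hr.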

[15] = molecular target: Nuclear receptor subfamily 1 group I member 2 (Homo sapiens) (UniProt O75469); experiment: Human pregnane X receptor (PXR) small molecule agonists, qHTS assay (AID 1346982); conditions: PXR-Luc HepG2, CYP3A4 luciferase reporter, 24 h; series mostly up to 92.4 µM; note: nearly all actives have a fitted effect of over 35% in size; note: potency is the fitted concentration of half-maximal effect
Procedure, shortened: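 After plating in 5% charcoal-stripped FBS and a 5 hr rest, PXR-Luc HepG2 cells received compounds in DMSO. Following 24 hr at 37 C, ONE-Glo was added and light output read.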

[16] = molecular target: Nuclear receptor subfamily 1 group I member 2 (Rattus norvegicus) (UniProt Q9R1A7); experiment: Rat pregnane X receptor (rPXR) activation by small molecules, qHTS assay (AID 1346983); conditions: rPXR luciferase reporter cells, One-Glo luminescence, 24 h; stronger effect = higher value; note: nearly all actives have a fitted effect of over 20% in size
Procedure, shortened: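 Luminescent readout (One-Glo luciferase, 30 min room temperature) followed 24 hr compound treatment at 37 C of rPXR cells plated 2,000 per well and preincubated 5hr; qHTS format with compounds delivered in DMSO.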

[17] = molecular target: Nuclear receptor subfamily 1 group I member 2 (Homo sapiens) (UniProt O75469); experiment: CYP3A4 induction through human pregnane X receptor (PXR) by small molecules, qHTS assay (AID 1346984); conditions: DPX-2 HepG2 PXR, CYP3A4-luciferin luminescence, 24 h; series mostly up to 46.1 µM; note: nearly all actives have a fitted effect of over 40% in size
Procedure, shortened: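 Human PXR activation is tracked via CYP3A4 promoter-luciferase in DPX-2 (HepG2) cells. Compounds treat cells for 24hr at 37C, and luminescence is read after One-Glo.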

[18] = molecular target: Nuclear receptor subfamily 1 group I member 2 (Homo sapiens) (UniProt O75469); experiment: Human pregnane X receptor (PXR) activation by small molecules, qHTS assay (AID 1346985); conditions: DPX-2 HepG2 CYP3A4-luciferase, 24 h; series mostly up to 38.3 µM; note: nearly all actives have a fitted effect of over 40% in size
Procedure, shortened: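 DPX-2 cells (HepG2 co-transfected with a PXR response element and a CYP3A4-promoter luciferase construct) were seeded at 2,000 per well, rested 5 hr at 37C, then exposed to DMSO-dissolved compounds for 24 hr. Activation was read as luciferase luminescence.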

[19] = qHTS assay to identify small molecule antagonists of the TGF-beta/Smad signaling pathway - cell viability counter screen (AID 1346824); conditions: SBE-bla HEK293T viability, CellTiter-Glo luminescence; series mostly up to 76.8 µM; note: nearly all actives have a fitted effect of over 50% in size
Procedure, shortened: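 Cytotoxicity counter-screen run in the same wells as the beta-lactamase Smad reporter read: CellTiter-Glo luminescence after 30 min at room temperature. HEK 293T SBE-bla cells had 5 hr compound exposure at 37 C with TGF-beta1 (0.25 ng/mL stock).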

Nuclear receptor subfamily 1 group I member 2 (Homo sapiens), sequence (O75469 whole entry, looked up): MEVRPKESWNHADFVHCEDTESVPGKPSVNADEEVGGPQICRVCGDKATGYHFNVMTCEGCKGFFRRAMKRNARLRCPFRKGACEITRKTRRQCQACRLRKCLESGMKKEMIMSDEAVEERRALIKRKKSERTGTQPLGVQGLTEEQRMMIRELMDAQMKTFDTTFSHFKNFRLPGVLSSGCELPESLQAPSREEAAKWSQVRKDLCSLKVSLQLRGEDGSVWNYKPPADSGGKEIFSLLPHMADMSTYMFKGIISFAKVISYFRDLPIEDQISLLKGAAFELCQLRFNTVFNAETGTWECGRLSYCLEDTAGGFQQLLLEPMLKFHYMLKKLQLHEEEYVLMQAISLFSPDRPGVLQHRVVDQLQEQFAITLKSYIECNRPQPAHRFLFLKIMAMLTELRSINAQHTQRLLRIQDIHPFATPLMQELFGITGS
Thyrotropin-releasing hormone receptor (Homo sapiens), sequence (P34981 whole entry, looked up): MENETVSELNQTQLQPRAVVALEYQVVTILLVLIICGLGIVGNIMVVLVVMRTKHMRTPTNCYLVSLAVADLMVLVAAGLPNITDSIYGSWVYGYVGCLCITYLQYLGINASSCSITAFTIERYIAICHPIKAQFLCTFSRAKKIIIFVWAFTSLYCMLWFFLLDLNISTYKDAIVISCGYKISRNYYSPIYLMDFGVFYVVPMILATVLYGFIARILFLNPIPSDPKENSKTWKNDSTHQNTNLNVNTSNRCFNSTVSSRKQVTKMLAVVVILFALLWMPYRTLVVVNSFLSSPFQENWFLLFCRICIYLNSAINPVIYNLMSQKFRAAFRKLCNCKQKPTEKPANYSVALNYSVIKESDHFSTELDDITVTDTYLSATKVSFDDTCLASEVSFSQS
Nuclear receptor subfamily 1 group I member 2 (Rattus norvegicus), sequence (Q9R1A7 whole entry, looked up): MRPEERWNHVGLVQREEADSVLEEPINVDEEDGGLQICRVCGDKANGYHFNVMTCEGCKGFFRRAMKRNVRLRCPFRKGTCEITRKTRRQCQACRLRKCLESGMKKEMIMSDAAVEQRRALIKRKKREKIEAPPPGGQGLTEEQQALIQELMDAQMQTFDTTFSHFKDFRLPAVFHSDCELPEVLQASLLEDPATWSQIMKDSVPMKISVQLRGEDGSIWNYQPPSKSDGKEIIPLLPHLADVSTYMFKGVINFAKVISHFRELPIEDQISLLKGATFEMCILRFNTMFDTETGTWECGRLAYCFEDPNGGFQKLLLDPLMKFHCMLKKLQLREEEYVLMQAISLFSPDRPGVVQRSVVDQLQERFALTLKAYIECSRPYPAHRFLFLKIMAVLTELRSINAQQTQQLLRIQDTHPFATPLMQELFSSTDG
Progesterone receptor (Homo sapiens), sequence (P06401 whole entry, looked up): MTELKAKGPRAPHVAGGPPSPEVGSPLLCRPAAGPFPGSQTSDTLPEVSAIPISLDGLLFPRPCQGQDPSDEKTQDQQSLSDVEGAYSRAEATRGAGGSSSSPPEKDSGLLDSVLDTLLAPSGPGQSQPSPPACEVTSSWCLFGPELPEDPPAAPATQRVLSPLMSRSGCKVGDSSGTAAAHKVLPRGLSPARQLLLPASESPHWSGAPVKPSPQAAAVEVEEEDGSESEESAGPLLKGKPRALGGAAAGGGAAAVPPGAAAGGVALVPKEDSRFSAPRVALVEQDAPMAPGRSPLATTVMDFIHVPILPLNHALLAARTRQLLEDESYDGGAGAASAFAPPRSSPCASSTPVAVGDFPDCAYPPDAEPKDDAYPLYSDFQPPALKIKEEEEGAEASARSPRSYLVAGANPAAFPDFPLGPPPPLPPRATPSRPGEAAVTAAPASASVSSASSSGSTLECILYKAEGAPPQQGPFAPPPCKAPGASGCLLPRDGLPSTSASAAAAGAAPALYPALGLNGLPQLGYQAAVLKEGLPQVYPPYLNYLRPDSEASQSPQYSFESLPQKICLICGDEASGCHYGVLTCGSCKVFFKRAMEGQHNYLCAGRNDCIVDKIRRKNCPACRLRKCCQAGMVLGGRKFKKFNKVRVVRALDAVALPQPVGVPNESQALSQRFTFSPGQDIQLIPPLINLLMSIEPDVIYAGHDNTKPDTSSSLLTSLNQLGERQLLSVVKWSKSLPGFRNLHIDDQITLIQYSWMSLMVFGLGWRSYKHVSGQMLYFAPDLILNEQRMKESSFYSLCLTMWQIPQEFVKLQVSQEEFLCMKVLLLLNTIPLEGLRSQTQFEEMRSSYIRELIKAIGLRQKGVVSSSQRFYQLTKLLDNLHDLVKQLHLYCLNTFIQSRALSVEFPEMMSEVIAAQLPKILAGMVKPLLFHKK

SMILES	Potency [1]	Potency [2]	Potency [3]	Potency [4]	Potency [5]	Potency [6]	outcome [7]	Potency [8]	outcome [9]	Potency [10]	outcome [11]	Potency [12]	outcome [13]	Potency [14]	Potency [15]	max activation [16]	Potency [17]	Potency [18]	outcome [19]
N#CN	inactive	inactive	inactive	inactive	inactive	inactive	inactive	inactive	inactive	inactive	inactive	inactive	inactive	inactive	inactive	0.661%	inactive	inactive	
CCNc1nc(Cl)nc(NC(C)(C)C)n1	inactive	inactive		inactive	inactive	inactive	inactive	inactive	inactive	inactive	inactive	inactive	inactive	inactive	30.6 µM (active)				inactive
CCOC(=O)NC(C)(C)Cc1ccc(Cl)cc1	inactive	inactive	inactive	inactive	inactive	inactive	inactive			inactive	inactive	inactive	inactive	inactive	inactive				inactive
Cn1c(CCCC(=O)O)nc2cc(N(CCCl)CCCl)ccc21	inactive	inactive		inactive	inactive	inactive	inactive	inactive	inactive	inactive	inactive		inactive	inactive	inactive	-0.144%	inactive	inactive	inactive
COc1cc(CC(C)N)cc(OC)c1OC (stereo not drawn)	inactive	inactive			inactive	inactive	inactive	inactive	inactive	inactive	inactive		inactive	inactive	inactive				inactive
CCCC(C)C1(CC)C(=O)N=C(S)NC1=O (stereo not drawn)	inactive	inactive	inactive	inactive		inactive	inactive	inactive	inactive	inactive	inactive		inactive	inactive		-4.4%			inactive
CN(C)CCc1c[nH]c2cccc(OP(=O)(O)O)c12		inactive	inactive	inactive		inactive	inactive	inactive	inactive	inactive	inactive	inactive	inactive	inactive	inactive				inactive
O=C1CC(=O)NC(=O)N1	inactive	inactive	inactive	inactive	inactive		inactive	inactive	inactive	inactive	inactive	inactive	inactive	inactive	inactive				inactive
O=C(NC(O)C(Cl)(Cl)Cl)NC(O)C(Cl)(Cl)Cl (stereo not drawn)	inactive	inactive	inactive	inactive	inactive	inactive	inactive	inactive	inactive	inactive	inactive	inactive	inactive	inactive	inactive	-0.374%	inactive	inactive	inactive
C#CC(C)(C)O	inactive	inactive	inactive	inactive	inactive	inactive	inactive			inactive	inactive	inactive	inactive	inactive					inactive
COc1ccc2c(C(=O)c3ccc(Cl)cc3)c(C)n(CC(=O)O)c2c1	inactive	inactive	inactive	inactive		inactive	inactive	inactive	inactive	inactive	inactive		inactive	inactive	inactive				inactive
CC(C)[C@]12CC(=O)[C@H](C)[C@H]1C2	inactive	inactive			inactive	inactive	inactive			inactive	inactive	inactive	inactive	inactive	inactive				inactive
CCCCCCCCSC(=O)Oc1cc(Cl)nnc1-c1ccccc1	inactive	inactive		inactive		inactive	inactive	inactive	inactive	inactive	inactive		inactive	inactive					inactive
CC(C)C(C)(N)C#N (stereo not drawn)	inactive	inactive		inactive	inactive	inactive	inactive	inactive	inactive	inactive	inactive	inactive	inactive	inactive					inactive
O=C(Cl)/C=C/C(=O)Cl	inactive			inactive		inactive	inactive			inactive	inactive	inactive	inactive	inactive	inactive				inactive
Cn1c(N)nc2c3cccnc3ccc21	26 µM (active)	inactive		inactive	inactive	inactive	inactive	inactive	inactive	26 µM (active)	inactive	51.8 µM (active)	inactive						inactive
